Source: PubChem BioAssay
HCMV antiviral: inhibitors of human cytomegalovirus. HFF cells, HCMV-luciferase reporter, 72 h; stronger effect = lower value. activity change, negative = inhibition, % at 57.5 µM. hit rate 4.5% among 410,000. AID 1259415; in the data active means activity change below about -60%; inconclusive means no clear call, values can overlap the other calls; inactive means above about -39%
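Two compound doses tested in HFFs infected with HCMV-luciferase, MOI 1 PFU/cell, 72 h at 37C. Lysate luminescence read with OneGlo; data normalized against buffer-only and 10uM Salinomycin inhibitor controls.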
Pf growth 96h: P. falciparum growth inhibition at 96 hours. hit rate 6.9% among 320,000. Potency, µM (series often up to 28.7 µM), most hits filed as inhibitors. P. falciparum luciferase reporter growth, 96 h
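Compounds incubated with erythrocytes infected by luciferase-expressing P. falciparum (2% hematocrit, 0.05% parasitemia final) for 96 hours, 37 C in 5% CO2. Growth inhibition scored as decreased luciferase luminescence.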
HCV inhibitor: blocks hepatitis C virus; Huh7.5.1 HCVcc-Cre infection, luciferase reporter, 44 h; Potency, µM (titrated, usually from 41.8 µM), most hits filed as inhibitors; hit rate 3.4% among 340,000
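Luciferase read-out (15 sec integration) after a 15 min room-temperature substrate step quantifies HCVcc-Cre infection. Cells, 1,000 per well, had compound added 4 h post-plating, then virus at ~0.5 moi, and were cultured 44 h.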
Pf growth 48h: P. falciparum growth inhibition at 48 hours (one generation); P. falciparum luciferase growth in erythrocytes, 48 h; Potency, µM (series often up to 28.7 µM), most hits filed as inhibitors; hit rate 5.9% among 310,000
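First compound was added to culture medium, then infected red cells at 0.1% parasitemia and 2% hematocrit (final). After incubation at 37 C under 5% CO2, luciferase detection reagent was dispensed and light output recorded.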
Numbers stand for hits; - = inactive; ? = inconclusive; . = not tested or not shown; [ ] = dose if it differs, or a comment. A selection: hits, their analogues and other compounds. The true share with any hit is near 13%. Unless noted, the call rests on the fitted dose curve; in most records, active means well fitted inhibition curve with a large enough effect; inconclusive means small, poorly fitted or top-dose-only effect, or another doubt; inactive means no such curve, though single readings can be large or run the other way.

SMILES | HCMV antiviral | Pf growth 96h | HCV inhibitor | Pf growth 48h
NS(=O)(=O)c1ccc(CNC(=O)/C=C/c2cccc(Cl)c2)cc1 | - | ? | - | -
CCn1c(=O)c2cc(C(=O)N(C)c3ccc(OC)cc3OC)sc2c2ccccc21 | ? | 10µM | ? | ?
CCc1ccc2ncc3c(-c4ccc(C)cc4)nn(CC(=O)Nc4ccc(C)cc4)c3c2c1 | - | . | . | .
CC(C)(C)c1ccc(C2C3=C(CCCC3=O)NC3=C2C(=O)c2ccccc23)cc1 (configuration not stated) | - | ? | ? | ?
CC(=O)N1CCCc2cc(S(=O)(=O)N(C)CC(=O)Nc3ccc(C(C)C)cc3)ccc21 | - | . | . | .
Cc1ccc(NC(=O)CSc2ncnc3ccccc23)cc1S(=O)(=O)N1CCCCC1 | - | ? | ? | ?
O=C(Nc1ccc(Oc2cccc(C(F)(F)F)c2)nc1)c1ccco1 | -72 | 13µM | 10µM | ?
CCOc1ccc(NC(=O)c2cc(F)c(F)cc2Cl)cc1OCC | -97.8 | - | - | -
O=C(Nc1ccc(Oc2ncccn2)cc1)c1ccco1 | - | - | - | -
Cc1ccc(NC(=O)c2ccccc2OCC(=O)c2ccccc2)cc1 | - | . | ? | ?
COc1ccc(C2=NN(C(=O)c3ccccc3)C(c3ccc(OC)c(OC)c3)C2)c(OC(C)=O)c1 (configuration not stated) | - | 10µM | . | 12µM
CC1Cc2ccccc2N1C(=O)CSc1nc(-c2ccccc2)cs1 (configuration not stated) | - | 10µM | - | ?
O=C1Cc2ccccc2Sc2cc(OCCCN3CCCCC3)ccc21 | - | ? | ? | ?
Fc1ccc(-c2nc(Nc3cccc(C(F)(F)F)c3)nc3c2COc2ccccc2-3)cc1 | - | . | . | .
CC1CCN(Cc2ccc(NC(=O)C3CCN(c4nnc(-n5cccc5)s4)CC3)cc2)CC1 | ? | - | - | 7.4µM
CCOc1ccccc1N(CC(=O)Nc1ccccc1Br)S(=O)(=O)c1ccccc1 | -63 | . | . | .
COc1ccc(Nc2nccc3[nH]c(-c4cccc(F)c4)cc23)cc1 | - | . | . | .
CCOC(=O)C(Cc1ccccc1)NC(=O)CCc1c(C)nc2ncnn2c1C (configuration not stated) | - | - | - | -
CCCn1c(-c2ccc[nH]c2=O)nc2ccccc21 | - | ? | - | -
Cc1cccc(-n2c(=O)c3c(c4cc(C)ccc4n3C)n(CC(=O)NCCC3=CCCCC3)c2=O)c1 | - | . | . | .
COc1ccccc1C(=O)Nc1ccnn1C1CCN(C/C=C/c2ccc(F)cc2)CC1 | - | - | ? | 12µM
O=C(CCN1C(=O)c2ccccc2S1(=O)=O)N1CCN(c2ccccc2F)CC1 | - | - | ? | -
O=Cc1c(-c2ccccc2)nc2ccccn12 | - | 13µM | - | -
CCOC(=O)c1cc(C)n(CC2CCC(C(=O)Nc3ccc(C)cc3)CC2)c1C (configuration not stated) | - | . | . | .
O=C(Nc1ccc(S(=O)(=O)N2CCCC2)cc1)C1CCCN1C(=O)c1cccs1 (configuration not stated) | -100.6 | - | - | -
SMILES | HCMV antiviral | Pf growth 96h | HCV inhibitor | Pf growth 48h
CC1(C)Cc2ccccc2C2=NNC(=O)C2=N1 | -102 | - | ? | ?
O=C(Nc1ccccc1)OC[C@@H]1C=CS(=O)(=O)N1Cc1ccc(Br)cc1 | -101 | . | . | .
CCOCCCNC(=O)CN1C(=O)COc2ccc(S(=O)(=O)N3CCOCC3)cc21 | ? | - | - | -
COc1cc(NC(=O)CN2CCN(c3ccc(F)cc3)CC2)cc(OC)c1 | - | . | . | .
COc1cc(O)c(C(CC(=O)N2CCOCC2)c2ccc3c(c2)OCO3)c(OC)c1 (configuration not stated) | ? | - | 11µM | ?
COc1ccc(/C=C2\COc3ccccc3C2=O)cc1OC | ? | - | - | -
CSc1cccc(NS(=O)(=O)c2ccc(-c3coc(C)n3)cc2)c1 | - | 4.7µM | - | -
Cc1ccc(NC(=O)CCc2nc3ccccc3c(=O)[nH]2)cc1S(=O)(=O)N1CCOCC1 | - | 4.15µM | ? | ?
CCc1ccc(/C=C2\SC(=S)N(CCCC(=O)NCCCN3CCOCC3)C2=O)cc1 | - | . | . | .
CC(C)CC(=O)Nc1ccc(C(=O)OCc2cc(=O)n3nc(C(C)C)sc3n2)cc1 | - | . | . | .
COc1ccc(Nc2nc3c(S(=O)(=O)c4ccc(Br)cc4)nnn3c3ccsc23)c(OC)c1 | - | . | . | .
Cc1ccc(-c2noc(CN(C(=O)c3ccc(C(C)(C)C)cc3)C(C)C)n2)cc1 | - | . | . | .
COc1cc(/C=C/C(C)=NNc2ccccc2)ccc1O | -61 | . | ? | .
O=C(O)c1ccc(N2CCCCCC2)c(N2C(=O)c3ccccc3C2=O)c1 | - | ? | - | -
